Measured values taken from PubChem BioAssay AID1159580 (chemical genetic matrix, 2015).
Among all 5,500 compounds or so, about 2,000 (36%) were called active. Inconclusive results (about 18%) are left out. Rule as the data show it: active = normalized growth mostly below about 0.91 (no sharp cut-off); inconclusive = no clear call, values can overlap the other calls; inactive = mostly above about 0.92. The list shows a part of the results.

Assay: chemical genetic growth profiling, strain panel (AID 1159580);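 also: tested at 20 µM; growth read once vehicle control cultures reached saturation at 30 °C; 1 = growth at the plate median or of vehicle wells; lower values mean less growth of the strain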
Conditions: S. cerevisiae deletion strains, growth OD

Measured: normalized growth

CC(C)c1cc2c(c(O)c1O)[C@@]1(C(=O)O)CCCC(C)(C)C1CC2 (stereo partly drawn)
active: locus YKL085W, strain MDH1 (second series), hits give low values 0.913 | locus YKL085W, strain MDH1, hits give low values 0.913 | locus YKR001C, strain vps1, hits give low values 0.866 | locus YLL041C, strain sdh2, hits give low values 0.664 | locus YLR027C, strain aat2, hits give low values 0.884 | locus YLR113W, strain HOG1, hits give low values 0.434 | locus YLR221C, strain rsa3, hits give low values 0.792 | locus YLR258W, strain gsy2, hits give low values 0.859 | locus YLR262C, strain YPT6 (second series), hits give low values 0.552 | locus YLR262C, strain YPT6, hits give low values 0.546 | locus YLR320W, strain mms22, hits give low values 0.809 | locus YLR418C, strain cdc73, hits give low values 0.642 | locus YMR058W, strain fet3, hits give low values 0.815 | locus YMR125W, strain sto1, hits give low values 0.827 | locus YMR205C, strain PFK2, hits give low values 0.873 | locus YMR307W, strain GAS1, hits give low values 0.472 | locus YNL071W, strain lat1, hits give low values 0.207 | locus YNL271C, strain bni1, hits give low values 0.908 | locus YNL298W, strain CLA4, hits give low values 0.874 | locus YOR070C, strain gyp1, hits give low values 0.92 | locus YOR231W, strain MKK1, hits give low values 0.394 | locus YPL051W, strain arl3, hits give low values 0.897 | locus YPL240C, strain hsp82, hits give low values 0.614 | locus YPL241C, strain CIN2, hits give low values 0.914 | locus YPL256C, strain CLN2, hits give low values 0.421
inactive: locus YJL187C, strain SWE1, hits give low values 0.972 | locus YJR043C, strain POL32, hits give low values 0.982 | locus YJR066W, strain TOR1, hits give low values 0.84 | locus YJR075W, strain HOC1, hits give low values 0.947 | locus YKL009W, strain mrt4, hits give low values 0.95 | locus YKL068W, hits give low values 1.02 | locus YKL160W, strain elf1, hits give low values 0.957 | locus YKR026C, strain gcn3, hits give low values 0.994 | locus YKR091W, strain srl3, hits give low values 0.988 | locus YLL001W, strain dnm1, hits give low values 0.984 | locus YLL026W, hits give low values 0.932 | locus YLR039C, strain RIC1, hits give low values 0.831 | locus YLR058C, strain SHM2, hits give low values 1 | locus YLR102C, strain apc9, hits give low values 1.01 | locus YLR268W, strain sec22, hits give low values 0.901 | locus YLR330W, strain CHS5, hits give low values 0.944 | locus YLR342W, strain FKS1 (second series), hits give low values 0.84 | locus YLR342W, strain FKS1, hits give low values 0.968 | locus YLR357W, strain rsc2, hits give low values 0.949 | locus YLR370C, strain arc18, hits give low values 0.974 | locus YLR371W, strain rom2, hits give low values 0.976 | locus YLR384C, strain iki3, hits give low values 1 | locus YML016C, strain PPZ1, hits give low values 0.994 | locus YML032C, strain rad52, hits give low values 0.993 | locus YML120C, strain ndi1, hits give low values 0.984 | locus YML124C, strain tub3, hits give low values 1.01 | locus YMR078C, strain ctf18, hits give low values 1 | locus YMR129W, hits give low values 0.99 | locus YMR223W, strain ubp8, hits give low values 0.964 | locus YMR231W, strain pep5, hits give low values 0.97 | locus YNL067W, strain RPL9B, hits give low values 0.972 | locus YNL153C, strain GIM3, hits give low values 0.985 | locus YNL183C, strain NPR1, hits give low values 0.9 | locus YNL209W, strain ssb2, hits give low values 0.962 | locus YNL233W, strain BNI4, hits give low values 0.955 | locus YNL248C, strain rpa49, hits give low values 0.98 | locus YNL250W, strain rad50, hits give low values 1.01 | locus YNL307C, strain MCK1, hits give low values 0.956 | locus YNL322C, strain KRE1 (second series), hits give low values 1.03 | locus YNR049C, strain mso1, hits give low values 0.997 | locus YNR052C, strain pop2, hits give low values 0.973 | locus YOL012C, strain htz1 0.721 | locus YOL147C, strain pex11, hits give low values 1.04 | locus YOR001W, strain rrp6, hits give low values 0.992 | locus YOR061W, strain CKA2, hits give low values 1 | locus YOR069W, strain VPS5, hits give low values 0.998 | locus YOR080W, strain dia2, hits give low values 0.987 | locus YOR083W, strain WHI5, hits give low values 0.965 | locus YOR106W, strain vam3, hits give low values 0.871 | locus YOR136W, strain idh2, hits give low values 1 | locus YOR144C, strain elg1, hits give low values 1.01 | locus YOR184W, strain ser1, hits give low values 0.964 | locus YOR265W, strain rbl2, hits give low values 0.982 | locus YOR270C, strain vph1, hits give low values 0.954 | locus YOR290C, strain snf2, hits give low values 0.945 | locus YOR316C, strain cot1, hits give low values 1.02 | locus YPL078C, strain atp4, hits give low values 1.01 | locus YPL106C, strain sse1, hits give low values 0.968 | locus YPR119W, strain clb2, hits give low values 1.03 | locus YPR141C, strain kar3, hits give low values 0.992 | locus YPR163C, strain tif3, hits give low values 0.964 | locus YPR167C, strain met16, hits give low values 1 | strain wtn01, hits give low values 0.936
